Mtb FBA inh – inhibitors of M. tuberculosis fructose-bisphosphate aldolase | P9WQA3 | purified M. tuberculosis FBA, fluorescence read-out | inhibition, % at 1 µM | 360,000 tested, 2.3% active | AID 588726; in the data active = inhibition above about 27%;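 note: 0% = vehicle and 100% = reference inhibitor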
Target sequence (P9WQA3 whole entry, looked up): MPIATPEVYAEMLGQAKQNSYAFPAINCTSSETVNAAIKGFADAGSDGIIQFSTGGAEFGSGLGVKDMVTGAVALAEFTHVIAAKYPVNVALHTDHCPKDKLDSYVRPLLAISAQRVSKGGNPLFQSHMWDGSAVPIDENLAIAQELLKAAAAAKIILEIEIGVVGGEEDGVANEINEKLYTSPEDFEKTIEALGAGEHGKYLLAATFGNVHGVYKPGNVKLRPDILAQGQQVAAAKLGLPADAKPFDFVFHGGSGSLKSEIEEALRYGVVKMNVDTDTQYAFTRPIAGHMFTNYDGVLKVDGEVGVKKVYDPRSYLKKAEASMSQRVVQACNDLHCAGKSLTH
GDH-TPI counter – inhibits GDH-TPI coupling enzymes, artifact for Mtb FBA screen | GDH-TPI coupled enzyme counterscreen, NADH absorbance | inhibition, % at 4.8 µM | 360,000 tested, 1.2% active | AID 588335;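 note: 0% = DMSO wells and 100% = wells lacking the enzyme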
RecA splice inh – blocks M. tuberculosis RecA intein splicing; P9WHJ3; cell-free RecA intein splicing, fluorescence; inhibition, % (test concentration not listed); 290,000 tested, 0.75% active; in the data active = inhibition above about 30%;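 note: 0% = vehicle wells and 100% = reference inhibitor control wells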
CCHFV vOTU inh – blocks the CCHF virus ovarian tumor domain protease. AID 651958. CCHFV vOTU protease, Pep-AMC fluorescence. inhibition, % at 11.5 µM. 370,000 tested, 0.55% active; note: 0% = vehicle wells with enzyme and 100% = no enzyme wells
* marks the source's active call; other numbers are inactive results. Hits are enriched below; roughly 4.2% of the tested compounds scored in any of these assays. Cut-off read from the data, not from the text of the source, unless noted: active = inhibition above about 30%; inactive = the rest.

For CC1(C)CC(=O)C(C=Nc2ccc3[nH]ncc3c2)=C(O)C1 the results were Mtb FBA inh 7.4, GDH-TPI counter 35.9*, RecA splice inh 10.9 and CCHFV vOTU inh 2.9.
For CC(=O)Nc1ccc2nc(NC(=O)c3ccco3)sc2c1 the results were Mtb FBA inh -1.2, GDH-TPI counter 32.3*, RecA splice inh -1.0 and CCHFV vOTU inh 3.8.
CC(=O)/C(N=Nc1ccc(-n2ccc(C(F)(F)F)n2)cc1)=C(\C)O was read as Mtb FBA inh -1.3, GDH-TPI counter 35.2*, RecA splice inh 2.8 and CCHFV vOTU inh -2.2.
`COCCNC(=O)/C(C#N)=C1\N=C(NC(=O)c2ccco2)c2ccccc21` gave Mtb FBA inh 3.2, GDH-TPI counter 45.1* and CCHFV vOTU inh 20.3.
N[C@@H](Cc1ccc(N(CCCl)CCCl)cc1)C(=O)O was read as Mtb FBA inh 5.3, GDH-TPI counter 32.6* and CCHFV vOTU inh -2.2.
Cc1[nH]nc2c1C(c1ccc(-c3ccc(Cl)cc3)o1)C(C#N)=C(N)O2 (centres undefined) was read as Mtb FBA inh -4.5, GDH-TPI counter -11.3, RecA splice inh 67.8* and CCHFV vOTU inh -2.1.
Screening O=C(Nc1ccc(C(=O)O)cc1)/C(=C\c1ccc2c(c1)OCO2)NC(=O)c1ccccc1Cl returned Mtb FBA inh -0.3, GDH-TPI counter 34.8* and CCHFV vOTU inh 15.0.
c1ccc(-c2nnc3n2N=C(c2ccc4ccccc4c2)CS3)nc1 was read as CCHFV vOTU inh 1.4.
Screening CCCc1cc(=O)oc2c(CN3CCCC3)c(O)ccc12 returned GDH-TPI counter 20.1, RecA splice inh -80.0 and CCHFV vOTU inh -253.0.
Screening CNS(=O)(=O)c1cccc(C(=O)OCC(=O)Nc2ccc(-c3nc4ccc(C)cc4s3)cc2)c1 returned Mtb FBA inh 28.7*, GDH-TPI counter 23.4 and RecA splice inh -1.0.
`CC(C)N1CCc2c(sc(N)c2C#N)C1` gave Mtb FBA inh 22.5, GDH-TPI counter 32.0*, RecA splice inh -52.2 and CCHFV vOTU inh -8.8.
Cc1ccc2nc(-c3ccc(NC(=S)NCCC(C)C)cc3)sc2c1 was read as Mtb FBA inh 26.8, GDH-TPI counter 20.5, RecA splice inh -4.1 and CCHFV vOTU inh -10.7.
For COc1ccccc1/C=C1\SC(=O)N(CC(=O)N(C)C2CCS(=O)(=O)C2)C1=O (centres undefined) the results were Mtb FBA inh -0.8, GDH-TPI counter 31.0*, RecA splice inh 0.0 and CCHFV vOTU inh 17.9.
Screening COc1cc(OC)cc(-c2c(C#Cc3ccsc3)c3cc(-c4cccc5[nH]cc(C=O)c45)ccc3n2C)c1 returned Mtb FBA inh 6.4, GDH-TPI counter 32.3* and CCHFV vOTU inh 22.9.
For Cc1c(OC(=O)CNC(=O)OC(C)(C)C)ccc2c3c(c(=O)oc12)CCC3 the results were Mtb FBA inh 122.0*, GDH-TPI counter 5.3, RecA splice inh -15.9 and CCHFV vOTU inh -252.9.
For CCC(CO)Nc1nc2ccc(Cl)cc2c2ccccc12 (centres undefined) the results were Mtb FBA inh 8.0, GDH-TPI counter 0.0, RecA splice inh -9.0 and CCHFV vOTU inh 1.9.
Screening COc1nc(NCCO)nc(Nc2ccc([N+](=O)[O-])cc2)n1 returned Mtb FBA inh 2.1, GDH-TPI counter 30.9*, RecA splice inh 4.1 and CCHFV vOTU inh 12.2.
`CNc1ncc(C(=O)c2ccc(Cl)cc2)s1` gave Mtb FBA inh -1.8, GDH-TPI counter 46.8*, RecA splice inh 0.7 and CCHFV vOTU inh 2.9.
`Cc1cccc(C(=O)Nc2c(-c3ccc(C(F)(F)F)cc3)nc3ncccn23)c1` gave CCHFV vOTU inh 15.2.
For C[C@@H]1CN(c2ccc(N3CCNC[C@@H]3C)cc2C#N)C[C@H](C)O1 the results were CCHFV vOTU inh 14.2.
Screening CCOc1ccc(/C=N/N(C)c2ccccc2)cc1OC returned Mtb FBA inh -0.5, GDH-TPI counter 32.8*, RecA splice inh -0.4 and CCHFV vOTU inh 6.9.
Screening COc1ccc2cc3cc(C(=O)NCC4COc5ccccc5O4)oc3nc2c1 (centres undefined) returned Mtb FBA inh 152.1*, GDH-TPI counter 30.4, RecA splice inh -2.9 and CCHFV vOTU inh -129.3.
`CC(C)c1cc(Cn2c3ccccc3c(=O)n2C(C)Cn2cc(-c3ccc(C(C)(C)C)cc3)nn2)on1` (centres undefined) gave CCHFV vOTU inh -5.5.
Cc1ccc(NC(=O)COC(=O)Cn2cnc3ccccc32)c(C)c1 was read as Mtb FBA inh 4.5, GDH-TPI counter 0.9 and CCHFV vOTU inh -15.5.
COc1cc(/C=C(/C#N)C(=O)NCc2ccccc2)cc(OC)c1OC was read as Mtb FBA inh -0.9, GDH-TPI counter 50.0*, RecA splice inh -2.5 and CCHFV vOTU inh -6.5.
`Cc1ccc2nc(-c3ccc(N)cc3)sc2c1` gave Mtb FBA inh active, GDH-TPI counter 25.0, RecA splice inh 1.0 and CCHFV vOTU inh -276.0.
`O=C(O)c1ccc2c(c1)C(=O)N([C@H](Cc1cccc3ccccc13)C(=O)O)C2=O` gave Mtb FBA inh -2.4, GDH-TPI counter 3.1 and CCHFV vOTU inh 5.8.

Assay outcomes as filed in PubChem BioAssay.
